Rows were chosen to be rich in hits. Some 1.6% of all compounds tested hit in one or more screens of this group.
eIF4E 4G PPI: inhibitors of eIF4E and eIF4G interaction in translation initiation; inhibition, % at 21.7 µM; P63073+Q04637; TR-FRET eIF4E-eIF4GI(517-606) binding, 2 h; 220,000 tested, 0.37% active;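 active = inhibition above about 30%, limit read from the data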;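 note: 0% = full FRET control wells and 100% = background wells lacking eIF4GI fragment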
PERK inhibitor: inhibitors of human PERK kinase; CHO PERK-DD fusion, SEAP luminescence translation reporter; AID 1416; 220,000 tested, 0.17% active; Q9NZJ5; inhibition, % at 5.6 µM;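 active = inhibition above the mean inhibition of all tested compounds plus 3 SD, set separately per screening campaign, cut at about 2.9% in these data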;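 note: PERK kinase domain activated by AP20187 dimerizer at 100 nM; 0% = DMSO with dimerizer and 100% = rapamycin at 8.4 µM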
PABP FP inh: blocks human PABP binding to poly(A) RNA | P11940 | fluorescence polarization | calls only at 35 µM | 290,000 tested, 1% active | AID 2014;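 note: calls also rest on retests at 20 µM and on dose response follow-up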
Target sequence (P11940 whole entry, looked up): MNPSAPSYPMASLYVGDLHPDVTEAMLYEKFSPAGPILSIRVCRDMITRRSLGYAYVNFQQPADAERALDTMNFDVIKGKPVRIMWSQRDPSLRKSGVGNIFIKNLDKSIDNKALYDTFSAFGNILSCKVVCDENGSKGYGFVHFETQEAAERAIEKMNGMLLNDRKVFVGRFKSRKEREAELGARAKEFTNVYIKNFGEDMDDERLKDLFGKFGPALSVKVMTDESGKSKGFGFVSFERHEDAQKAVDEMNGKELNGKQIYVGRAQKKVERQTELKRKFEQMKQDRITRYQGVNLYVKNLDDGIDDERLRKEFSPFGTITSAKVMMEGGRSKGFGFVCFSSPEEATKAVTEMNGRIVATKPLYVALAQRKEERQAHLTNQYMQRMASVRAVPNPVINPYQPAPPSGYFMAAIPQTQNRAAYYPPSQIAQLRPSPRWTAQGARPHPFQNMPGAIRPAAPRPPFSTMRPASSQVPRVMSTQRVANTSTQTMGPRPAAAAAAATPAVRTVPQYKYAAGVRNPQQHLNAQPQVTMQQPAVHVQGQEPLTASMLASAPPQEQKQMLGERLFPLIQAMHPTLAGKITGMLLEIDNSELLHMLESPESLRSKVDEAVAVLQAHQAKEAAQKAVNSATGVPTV
PABP1 MLLE inh: inhibitors of microRNA-mediated deadenylation, human PABP1 MLLE binding | P11940 | GST-MLLE / FITC-PAM2 fluorescence polarization | inhibition, % at 20 µM | 360,000 tested, 0.36% active | AID 588489; in the data active = inhibition above about 35%, passing the limit was not always enough;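 note: plate controls were DMSO wells with GST-MLLE for no effect and wells lacking GST-MLLE protein for full effect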
eIF4H inh: inhibitors of RNA binding by human eIF4H. Q15056. eIF4H fluorescence polarization binding assay. inhibition, % at 35 µM. 290,000 tested, 0.94% active. AID 2012;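 note: calls also rest on retests at 20 µM and on dose response follow-up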
* = called active by the depositor; i = inactive; ? = inconclusive; nt = not tested or not shown; + = active, no number; [ ] = another dose, or the depositor's remark. Unless noted, the rule behind the calls is not given here.

SMILES	eIF4E 4G PPI	PERK inhibitor	PABP FP inh	PABP1 MLLE inh	eIF4H inh
N#CC1=C(N)NC(=S)C(C(N)=O)C1c1ccc([N+](=O)[O-])cc1 (centres undefined)	-8	1	i	39*	8
CC1=CCC(C(=O)O)C(C(=O)Nc2ccc(-c3nc4ccc(C)cc4s3)cc2)C1 (centres undefined)	80*	0	i	-7	8
O=C1CC(/C=C/c2ccco2)=Nc2ccccc2N1	-4	0	+	34	95*
CCOc1ccc(C2C(C#N)=C(N)SC(N)=C2C#N)cc1OCC	-2	nt	i	-27	122*
CCCCn1c(=O)c2c(nc3n2CCCN3Cc2ccccc2)n(C)c1=O	nt	nt	i	5	-15
COc1ccc(C(CNC(=O)c2[nH]c(C)c(C(C)=O)c2C)N2CCOCC2)cc1 (centres undefined)	nt	nt	nt	1	nt
CCOC(=O)SC1=N/C(=C\c2ccc(N(C)C)cc2)C(=O)S1	4	1	+	-124	111*
CCOC(=O)c1c(C)noc1-c1ccc(Br)o1	0	4.6*	i	0	-10
COc1ccc(C2=CSC3=NCCN23)cc1F	38*[fluorescence artefact?]	-2	i	24	0
CCN(CC(=O)NCc1ccc(Cl)cc1)C(=O)/C=C/c1ccco1	13	0	+	-7	16*
CCN(CC(=O)Nc1c(C(=O)OC)[nH]c2ccccc12)c1ccc2c(c1)OCO2	10	-1	i	15	16
Oc1c(N=Nc2nn[nH]n2)ccc2ccccc12	nt	nt	nt	47*	nt
CC1=CC(C#N)(C#N)C(C#N)(C#N)C(c2ccccc2)N1 (centres undefined)	3	1	+	nt	102*
CN(CC(=O)Nc1cccc(F)c1)C(=O)/C=C/c1cn(Cc2ccccc2)nc1-c1cccnc1	nt	nt	nt	-30	nt
CC(C)CCC(C(=O)O)C(C)CC(=O)Nc1ccn(-c2ccccc2)n1 (centres undefined)	1	1	i	-1	-7
COC(=O)C(C)N1C(=O)S/C(=C\c2cc(C)n(-c3ccccn3)c2C)C1=O (centres undefined)	3	-1	i	-84	119
COc1ccc(OCC(=O)Nc2nc3c(s2)CCCC3)cc1	nt	nt	i	-34	-4
CCN(CC)c1ccc(/C=N/N2C(=O)c3ccccc3C2=O)c(O)c1	-5	1	i	-3	2
CC(=O)c1ccc(OCCCC(=O)NC2=NCCS2)cc1	-4	1	i	39*	7
COc1ccc(CN(Cc2ccc(C(=O)O)cc2)C(=S)Nc2cccc(C)c2)cc1OC	-3	1	i	-34	-4
CC1CCCN(Cc2c(O)ccc3c2O/C(=C\c2ccco2)C3=O)C1 (centres undefined)	3	0	+	68	85*
Cc1ccc2nc(N3CCN(c4ccccc4F)CC3)c(C=O)c(=O)n2c1	3	0	+	17	58
CSc1ccc(CN2CCC(C)(Oc3ccccc3)C2)cc1 (centres undefined)	nt	nt	nt	0	nt
COC(=O)Cc1n[nH]c(=O)c2ccccc12	-1	3.5*	i	4	1
Cc1ccsc1C(=O)N1CCC1(C)C(=O)NS(=O)(=O)c1ccc(Br)cc1 (centres undefined)	nt	nt	nt	-5	nt
SMILES	eIF4E 4G PPI	PERK inhibitor	PABP FP inh	PABP1 MLLE inh	eIF4H inh
CC1C2C(C)N(C)C(=O)N(C)C2N(C)C(=O)N1C (centres undefined)	2	0	i	53*	32
CCOc1ccc(Nc2cc(Nc3ccccc3OCC)nc(C=C(C#N)C#N)n2)cc1	-1	1	+	-6	-4
C=C(c1ccccc1Cl)[n+]1ccccc1	nt	nt	i	5	6
COc1cccc(/C=C2/CN(C)CC3=C2OC(N)=C(C#N)C3c2cccc(OC)c2)c1 (centres undefined)	4	0	+	-47	75*
CSc1nc(N)cc(=O)[nH]1	-3	2	+	11	61
O=C(CSc1ccsc1[N+](=O)[O-])N1CCN(c2ccccc2)CC1	19	0	i	12	50
O/N=C/c1cn(-c2ccccc2)nn1	-1	1	i	0	-7
Cn1nnnc1SCC(=O)Nc1ccc2c(c1)OCO2	-4	0	i	-7	-2
NS(=O)(=O)c1ccc(NC(=O)c2cc(Cl)sc2Cl)cc1	nt	nt	i	-3	-8
C=CCn1c(SCC(=O)Nc2ccc(-c3nc4ccc(C)cc4s3)cc2)nnc1-c1ccccc1	33*[fluorescence artefact?]	0	i	-40	47
CCOc1ccc(NC(=S)NC(=O)c2c(Cl)c(C)nn2C)c([N+](=O)[O-])c1	-4	1	i	40*	2
CC(/C=N/n1c(-c2ccc(C)cc2)n[nH]c1=S)=C\c1ccco1	1	1	i	-52	42
O=C(NC(=S)NNS(=O)(=O)c1ccccc1)c1cccnc1	-4	1	i	48*	24
O=C(CN1CCN(c2ccccc2O)CC1)Nc1ccc2c(c1)CCC2	4	1	+	-7	2.2*
O=C1NC(=S)/C(=C\c2ccc(-c3ccccc3Cl)o2)S1	8	1	i	71	?
O=C(COc1ccccc1Cl)NNC(=O)c1ccc2c(=O)n3c(nc2c1)CCC3	nt	nt	nt	-6	nt
CCO[C@@H]1OC(C(=O)N2CCCCCCC2)=C[C@H](C2CCCCC2)[C@H]1CCCO	-1	0	i	-5	-6
CCC(=O)Nc1ccc2nc3c(=O)[nH]c(=S)[nH]c3nc2c1	nt	nt	+	38	112*
CCc1nnc(NC(=O)CCC(=O)N2CCN(CCOc3ccc(C)cc3)CC2)s1	-6	-2	i	3	50*
CCCn1c(=O)c2sccc2n2c(CCCC(=O)NCc3cccnc3)nnc12	nt	nt	i	2	-6
Cc1ccc2c(c1)C1C=CCC1C(C(=O)O)N2 (centres undefined)	65*[fluorescence artefact?]	0	i	nt	89
Cc1ccc(OCC(=O)Nc2nnc(S(=O)(=O)N3CCCCC3)s2)cc1	nt	nt	+	-58	83*
N=C1/C(=C/c2ccc(-c3cccc(C(=O)O)c3)o2)C(=O)N=C2SC=C(c3ccccc3)N12	80*	0	+	-81	52*
Nc1nc(-c2ccco2)cs1	7	-1	+	-5	79*
CN(C)c1ccc(N=c2sc3ccccc3n2C)cc1	38*[fluorescence artefact?]	-1	i	6	-1
O=C(O)c1ccccc1NC(=S)NC(=O)c1cccc2ccccc12	-4	0	i	31	7
Cc1ccc(CN2CCc3[nH]c(=S)[nH]c(=O)c3C2)cc1	nt	nt	i	28	-7
COc1cc(OC)c(C(=O)N(CCc2ccccc2)Cc2ccccc2)cc1OC	nt	nt	i	-5	-12
CCCNC(=O)C1(C)CCN(Cc2ccc(-n3ccnc3)cc2)C1 (centres undefined)	nt	nt	nt	-3	nt
COc1ccc(C(=O)NC2(C(F)(F)F)N=C3SCCN3C2=O)cc1 (centres undefined)	1	-1	i	40*	-2
